In all, about 270,000 compounds went through this assay and about 5,800 (2.1%) were called active. Another 16% or so got no clear call; they are omitted. The call rests on the fitted dose curve; in most records, active means well fitted inhibition curve with a large enough effect; inconclusive means small, poorly fitted or top-dose-only effect; inactive means flat fitted curve, though single readings scatter. Shown is part of a subset that was picked to be rich in actives. Entries that show only a call come without a potency.
Potency means the concentration at half of the fitted maximal effect.

Microtubule-associated protein tau (Homo sapiens), sequence (P10636 561-689 P618L limits assumed): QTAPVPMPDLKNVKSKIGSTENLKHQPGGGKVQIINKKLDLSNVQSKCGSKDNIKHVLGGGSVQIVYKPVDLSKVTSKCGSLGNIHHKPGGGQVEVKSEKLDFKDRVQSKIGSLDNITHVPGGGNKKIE

This experiment addresses Microtubule-associated protein tau (Homo sapiens) (UniProt P10636). Put plainly: qHTS for Inhibitors of Tau Fibril Formation, Thioflavin T Binding. Further: nearly all actives have a fitted effect of over 55% in size. As to conditions: recombinant tau K18 P301L (four-repeat tau fragment), heparin-induced fibrillization, ThT fluorescence; series mostly up to 57.4 µM. The gist of the method:
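Heparin-induced fibrillization of the P301L-mutant K18 repeat-domain fragment of human tau was followed by ThT binding in quantitative high-throughput format.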
For the molecule `CCc1ccccc1NC(=O)c1ccc(F)c(S(=O)(=O)NC2CCCCCC2)c1`, the Potency entry was “inactive”.
Next, `O=[N+]([O-])c1cccc(-c2nnc3c4ccccc4c4ccccc4n23)c1`: “inactive”; `COc1cc(C=O)c(Br)cc1OCC(=O)NCc1ccccc1`: “inactive”.
On to `CSc1nc(-c2ccc(F)cc2)nc2c1Cc1c(CO)cnc(C)c1O2`, for which the Potency entry was “inactive”.
`Cc1noc(C)c1/C=N/Nc1ccc2ccccc2n1`: the Potency entry was “inactive”.
In the case of `O=C(NCc1cccnc1)C(=O)Nc1nc(-c2ccccc2)cs1`, the Potency entry is “inactive”.
The value for `Cc1ccc(-n2[nH]c(C)c(/C=N/N3C(=O)c4cccc5cccc(c45)C3=O)c2=O)cc1` was 22.4 µM (active); that for `O=C(Nc1nc(-c2ccncc2)cs1)C1COc2ccccc2O1` (configuration not stated) was 28.2 µM (active); that for `O=C(Cc1ccc(F)cc1)N/N=C/c1ccc2c(c1)OCO2` was “inactive”.
Take `Cc1ccc(Cl)cc1NC(=O)NC1COc2ccccc2C1` (configuration not stated): the Potency result is “inactive”.
Next, `Cc1cc(-c2ccc(/C=N/n3cnnc3)o2)c([N+](=O)[O-])cc1C`: “inactive”; `Cc1ccc(Cl)cc1NC(=O)C(C)n1nnc2sc(-c3ccccc3)cc2c1=O` (configuration not stated): 17.8 µM (active); `CCc1ccc(N(CC)C(=O)CCn2cnc3onc(-c4ccc(F)cc4)c3c2=O)cc1`: “inactive”.
`CC(=O)Nc1cccc(NC(=O)CSc2cn(CC(=O)N3CCCC3)c3ccccc23)c1`: the Potency result was “inactive”.
Take `Cc1c(NC(=O)/C=C/C(=O)O)cccc1[N+](=O)[O-]`: the Potency result is “inactive”.
Take `COc1ccccc1-c1noc(-c2ccc(NCc3ccccc3)c([N+](=O)[O-])c2)n1`: the Potency result was “inactive”.
Turning to `COc1ccc(C(=O)Cc2cnn(-c3ccccc3)c2)c(O)c1`, the Potency entry was “inactive”.
Regarding `COc1cc(/C=N\NC(=O)CNC(=O)c2cccc([N+](=O)[O-])c2)ccc1O`, the Potency entry is “inactive”.
The value for `Cc1c(-c2nc(-c3ccc4c(c3)OCO4)no2)nnn1-c1ccc(Br)cc1F` was “inactive”; that for `CCOC(=O)C1=C(c2ccc(OC)cc2)C(=O)c2ccccc2C1=O` was 14.1 µM (active); that for `O=C(CN1C(=O)CCn2nc(-c3ccccc3)cc21)NCc1ccccc1` was “inactive”.
For the molecule `Oc1ccccc1/C=N/n1c(-c2cccs2)n[nH]c1=S`, the Potency result was “inactive”.
Next, `CC(C)Oc1ccc(NC(=O)c2cc3ccccc3o2)cc1`: “inactive”.
In the case of `COc1ccc(N2CCN(S(=O)(=O)c3ccc(-c4coc(C)n4)cc3)CC2)cc1`, the Potency result is “inactive”.
Next, `O=[N+]([O-])c1ccccc1Nc1ccc(O)cc1`: 22.4 µM (active); `Cc1ccc(/C=N/NC(=O)CSc2ccccn2)o1`: “inactive”; `O=C(C1CCC(Cn2c(=O)c3sccc3n(Cc3ccccc3F)c2=O)CC1)N1CCCCC1` (configuration not stated): “inactive”.
